Y pestis TopoI = blocks Yersinia pestis topoisomerase I activity; 360,000 tested, 0.064% active; Y. pestis Topo-I cleavage product accumulation, plate reader; activity, % at 10 µM; in the data active means activity above about 50%, passing the limit was not always enough
TcdB inh = inhibitors of Clostridioides difficile toxin B glycohydrolase; TcdB glycohydrolase enzymatic assay, plate reader; AID 652162; P18177; 350,000 tested, 0.24% active; inhibition, % at 9.99 µM; in the data active means inhibition above about 10%
Vc quorum ag-1 = induces V. cholerae light production without autoinducers; V. cholerae BH1578 lux reporter, luminescence, 6 h; activation, % at 18.7 µM; 350,000 tested, 0.16% active; in the data active means activation mostly above about 9.7%, no sharp cut-off
FadD28 binding = M. tuberculosis FadD28 bisubstrate binding inhibition | 360,000 tested, 0.22% active | AID 588549 | FadD28 bisubstrate probe binding, fluorescence polarization | inhibition, % at 12.5 µM; in the data active means inhibition above about 8.5%, passing the limit was not always enough
Mtb BioA inh = inhibitors of Mycobacterium tuberculosis BioA enzyme; purified M. tuberculosis BioA enzyme, plate reader; inhibition, % at 9.99 µM; 360,000 tested, 0.096% active; AID 602481; in the data active means inhibition above about 40%
Vc quorum ag-2 = induces V. cholerae light production without autoinducers. shares compounds with Vc quorum ag-1. activation, % at 50 µM. 620 tested, under 10 active. AID 602243. V. cholerae BH1578 lux reporter, luminescence, 6 h; call rule not given here
A number is an active result; i = inactive; ? = inconclusive; nt = no result shown; + = active, no number. This is a sample that favours compounds with a hit; in the whole collection about 0.58% have one here.

SMILES	Y pestis TopoI	TcdB inh	Vc quorum ag-1	FadD28 binding	Mtb BioA inh	Vc quorum ag-2
COC(=O)C1CCN(C(=O)CN(C)Cc2ccc(C(C)(C)C)cc2)CC1	i	i	41	i	i	i
O=C(CNc1cc(S(=O)(=O)N2CCOCC2)ccc1N1CCCC1)Nc1ccc(Cl)cc1	i	i	97	i	i	i
C=CCNC(=O)CCCOc1ccc(C)cc1	i	nt	35	i	i	i
Cc1ccc(S(=O)(=O)N(C)C[C@H]2Oc3ccc(NC(=O)Nc4c(C)noc4C)cc3CC(=O)N([C@H](C)CO)C[C@@H]2C)cc1	nt	i	nt	nt	i	nt
CCC(Oc1ccccc1)C(=O)Nc1ccc(-c2nnc(-c3ccco3)o2)cc1 (stereo not given)	i	nt	17	i	i	i
CC(C)CSC1=NSC2=NC(=O)/C(=C\c3coc4ccccc4c3=O)C(=N)N12	i	nt	i	14.4	nt	nt
O=C(c1ccccc1)N1CC2(C1)[C@H](c1ccccc1)[C@@H](CO)N2Cc1cccnc1	nt	i	nt	nt	nt	nt
CCc1ccc(NC(=O)Cn2c(=O)oc3cc(S(=O)(=O)N4CCOCC4)ccc32)cc1	i	i	i	i	i	nt
Cn1c(C(=O)NC2CCCCC2)cc2c(=O)n(C)c3ccccc3c21	i	i	245	i	i	i
Cc1cccc(N2CCN(C(=O)Cn3cccc3C(=O)c3ccccc3)CC2)c1C	i	nt	i	i	nt	i
O=C(O)CC(C(=O)O)N1C(=O)/C(=C/C=C/c2ccco2)SC1=S (stereo not given)	i	i	i	?	i	nt
Cc1ccc(C)c(OCCC(=O)OCC(=O)NC2CC2)c1	i	i	i	i	i	i
Cc1cc(C(=O)CSc2nnc(-c3ccco3)o2)c(C)n1CC1COc2ccccc2O1 (stereo not given)	i	nt	i	i	i	i
CCCN1CCN(C(=O)CCCNC(=O)Cn2cnc3sc(C)c(C)c3c2=O)CC1	i	nt	i	i	i	i
C[C@@H]1CN([C@@H](C)CO)C(=O)c2cc(-c3ccc(C(=O)N(C)C)cc3)cnc2O[C@H]1CN(C)C(=O)CN(C)C	nt	i	nt	nt	i	nt
C/C(=N\N(C)C)C1=C(O)c2ccccc2C1=O	i	nt	i	i	nt	nt
COC(=O)C[C@@H]1CC[C@@H]2[C@H](COc3ccc(NC(=O)c4cccs4)cc3C(=O)N2C)O1	nt	nt	nt	nt	i	nt
O=C(Oc1ccnc2cc(Cl)ccc12)N1CCCCCC1	i	nt	17	i	i	i
O=C1NN(c2ccccc2)C(=O)C1=Cc1ccccc1O	i	i	i	i	i	nt
CC(=O)N1CC2(C1)[C@H](c1ccccc1)[C@H](CO)N2S(=O)(=O)c1ccccc1	nt	i	nt	nt	nt	nt
CC(=O)c1cccc(NC(=O)COC(=O)Cc2ccc(Cl)cc2)c1	i	i	i	i	i	i
CCOC(=O)C1=C(C)NC(SC)=NC1c1ccc(OC)cc1 (stereo not given)	i	nt	i	i	i	i
C=C(C(=O)c1ccccc1)C(CC(=O)c1ccccc1)c1ccccc1 (stereo not given)	i	nt	i	i	nt	nt
O=C(O)/C=C/c1ccc([N+](=O)[O-])o1	i	i	i	i	nt	nt
Cc1cc(C)cc(NC(=O)Cn2ncn3c(cc4ccccc43)c2=O)c1	i	i	18	i	i	i
SMILES	Y pestis TopoI	TcdB inh	Vc quorum ag-1	FadD28 binding	Mtb BioA inh	Vc quorum ag-2
COc1ccc(N=C(C)C2=C(O)c3ccccc3C2=O)cc1	i	nt	i	i	i	nt
O=S(=O)(Nc1ccc(-c2ccc3nncn3n2)cc1)c1ccc(Cl)s1	i	i	160	i	nt	i
COC(=O)c1[nH]c2ccc(C)cc2c1NC(=O)Nc1ccc(OC)cc1	i	nt	18	i	i	i
Cc1ccccc1OC(C)c1nc(-c2ccccc2)no1 (stereo not given)	i	nt	i	i	i	i
C=C(C)COc1ccc(-c2ncncc2Oc2ccc(OC)cc2)c(O)c1	i	nt	25.0	i	i	i
COCCNC(=O)C[C@H]1CC[C@@H]2[C@@H](COc3ccc(NC(=O)Cc4ccccc4)cc3C(=O)N2C)O1	nt	nt	nt	nt	i	nt
NC(=O)c1ccc(-n2nnnc2SCC(=O)c2ccc(O)c(O)c2)cc1	i	i	i	i	nt	nt
Cc1cc(NC2CCCCC2)nc(-c2ccccc2O)n1	i	nt	17	i	i	i
O=C(COC(=O)CNS(=O)(=O)c1ccc2ccccc2c1)Nc1ccccc1Sc1ccccc1	62	i	i	i	nt	nt
COc1ccc(-c2ccc([C@H]3[C@@H](CO)N4C(=O)CNC[C@@H]34)cc2)cc1	nt	i	nt	nt	nt	nt
COc1ccc(OC)c(NC(=O)CS(=O)(=O)c2ccccc2)c1	i	nt	i	i	i	nt
COc1ccc2c3c([nH]c2c1)[C@H](CO)N(Cc1ccccc1F)CC31CCN(CC2CC2)CC1	nt	i	nt	nt	nt	nt
C[C@@H]1CCCCO[C@@H](CN(C)S(=O)(=O)c2cn(C)cn2)[C@H](C)CN([C@H](C)CO)C(=O)c2cc(NC(=O)Nc3ccc(C(F)(F)F)cc3)ccc2O1	nt	nt	nt	nt	i	nt
COc1ccc(CCN(C)C(=O)c2cc(S(=O)(=O)N3CCCCCC3)ccc2OC)cc1OC	i	i	i	i	i	i
CC1(NC(=O)C23CC4CC(CC(C4)C2)C3)CCS(=O)(=O)C1 (stereo not given)	i	nt	17	i	i	i
O=C(C[C@@H]1CC[C@H]2[C@@H](COC[C@H](O)CN2Cc2ccc(Oc3ccccc3)cc2)O1)N1CCc2ccccc2C1	nt	nt	nt	nt	i	nt
O=C(NCc1ccccn1)C(C(=O)c1ccc(F)cc1)n1ccccc1=O (stereo not given)	i	nt	i	i	i	i
Cc1ccc(N=C2NC(=O)/C(=C/C=C/c3ccco3)S2)cc1	i	i	i	i	nt	nt
COc1ccccc1NCC(=O)c1ccc(C)c(C)c1	i	i	i	i	i	nt
O=C(CN1CCOCC1)Nc1cc(C(F)(F)F)ccc1Cl	i	i	i	i	i	nt
O=C(NC[C@@H]1CC[C@@H]2[C@@H](CN2Cc2cc(-c3ccccc3)on2)O1)c1ccc2c(c1)OCO2	nt	i	nt	nt	nt	nt
Cc1cc(Nc2ccccc2)nc(-c2ccccc2O)n1	i	nt	i	i	i	nt
Cc1cc(N2CCC(C)CC2)nc2ccc(N3C(=O)CCC3=O)cc12	i	nt	i	i	i	i
Cc1ccc(S(=O)(=O)NCc2cccnc2)cc1C(=O)NC1CCCCC1	i	i	i	i	i	i
CCN1CCN(Cc2ccc(NC(=O)c3ccc(C)c(NC(=O)c4ccc5n[nH]nc5c4)c3)cc2C(F)(F)F)CC1	i	i	i	i	i	nt
COCC(=O)Nc1ccc2c(c1)C(=O)N(C)[C@H]1CC[C@H](CC(=O)Nc3ccccc3OC)O[C@@H]1CO2	nt	i	nt	nt	i	nt
c1ccc(-c2ccc(CN3Cc4ccccc4-n4nncc4C3)cc2)cc1	i	i	249	i	i	i
COc1ccc(S(=O)(=O)Nc2cccc(S(=O)(=O)N3CCCC3)c2)cc1OC	i	i	i	i	i	i
CC(=O)N[C@H]1CC[C@@H](CCNC(=O)C2CCCC2)O[C@@H]1CO	nt	i	nt	nt	i	nt
CN(c1ccccc1)S(=O)(=O)c1nnc(NC(=O)c2ccco2)s1	i	i	i	i	i	nt

High-throughput results (PubChem BioAssay)
